According to article PMC8384837, “Expanding the binding specificity for RNA recognition by a PUF domain”:

Legend:
Assay in all cases: yeast three-hybrid, YBZ-1, SC-Leu-His + 0.5 mM 3-AT, 4 days
Details in all cases: tags: N-Gal4 AD-HA kept; label: inside an RPR1-promoter hybrid RNA with tandem MS2 sites; ssRNA
PUM1 PUF domain R3-MCK = PUM1 PUF domain R3-MCK (Homo sapiens, UniProt Q14671 828-1176, C935M;R936C;Q939K)
In short: (§1)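 The interaction score is the log change in variant frequency from input to selection. Scores were computed in log2 with a pseudocount of 1 for absent variants, using Illumina sequencing of PCR-amplified repeat regions. The input came from four days on SC-Leu and the selection from four days on SC-Leu-His + 0.5 mM 3-AT. The cells were strain YBZ-1 (LexA–MS2 coat fusion, HIS3 reporter) co-expressing Pumilio-1 PUF domain libraries and matching RNA elements from a centromeric plasmid.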

PUM1 PUF domain R3-QRR = PUM1 PUF domain R3-QRR (Homo sapiens, UniProt Q14671 828-1176, C935Q;Q939R)
In short: as §1

PUM1 PUF domain R8-MYL = PUM1 PUF domain R8-MYL (Homo sapiens, UniProt Q14671 828-1176, N1122M;Q1126L)
In short: as §1

PUM1 PUF domain R6-DWQ = molecular target: T1, PUM1 PUF domain R6-DWQ (Homo sapiens, UniProt Q14671 828-1176, N1043D;Y1044W)
T1 sequence: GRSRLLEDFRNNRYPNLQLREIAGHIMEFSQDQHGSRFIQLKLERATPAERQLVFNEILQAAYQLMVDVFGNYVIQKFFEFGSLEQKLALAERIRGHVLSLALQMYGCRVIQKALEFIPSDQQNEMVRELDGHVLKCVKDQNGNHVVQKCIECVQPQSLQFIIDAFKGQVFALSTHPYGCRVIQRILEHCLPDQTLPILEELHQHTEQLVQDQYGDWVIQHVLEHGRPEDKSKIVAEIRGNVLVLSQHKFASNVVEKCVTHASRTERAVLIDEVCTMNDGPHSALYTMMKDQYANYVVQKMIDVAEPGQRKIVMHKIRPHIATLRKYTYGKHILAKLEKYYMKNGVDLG
In short: as §1

PUM1 PUF domain R5-GYV = PUM1 PUF domain R5-GYV (Homo sapiens, UniProt Q14671 828-1176, C1007G;R1008Y;Q1011V)
In short: as §1

Sequence of PUM1 PUF domain R8-MYL (Q14671 828-1176 N1122M/Q1126L): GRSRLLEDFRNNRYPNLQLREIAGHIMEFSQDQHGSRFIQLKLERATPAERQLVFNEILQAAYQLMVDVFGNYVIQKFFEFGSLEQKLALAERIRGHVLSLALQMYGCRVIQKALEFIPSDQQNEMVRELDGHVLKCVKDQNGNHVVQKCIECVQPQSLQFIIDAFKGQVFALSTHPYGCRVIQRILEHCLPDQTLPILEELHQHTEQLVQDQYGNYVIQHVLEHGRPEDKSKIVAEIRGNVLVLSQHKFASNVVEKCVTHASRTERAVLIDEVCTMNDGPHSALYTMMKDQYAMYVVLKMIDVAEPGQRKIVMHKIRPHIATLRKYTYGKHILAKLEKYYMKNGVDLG
Sequence of PUM1 PUF domain R3-MCK (Q14671 828-1176 C935M/R936C/Q939K): as the sequence (Q14671 828-1176 N1122M/Q1126L) above, with C108M, R109C, Q112K, M295N, L299Q counted along it

In the case of “GGCUAGAACUAGUGGAUCCCCCGGCGCCCGGCGGCUCGAGCCCGGGUAAGUGUAAGUAGUCUGCAUGCCGCCGGGCGCCAUGCCUGCAGGUCGACUCUAGAAAACAUG”, the binding signal (PUM1 PUF domain R3-MCK) is reported as 4.78 log2 enrichment (interaction score) and the binding signal (PUM1 PUF domain R3-QRR) is reported as 3.94 log2 enrichment (interaction score).
With “GGCUAGAACUAGUGGAUCCCCCGGCGCCCGGCGGCUCGAGCCCGGGUAAGCGUAAAUAGUCUGCAUGCCGCCGGGCGCCAUGCCUGCAGGUCGACUCUAGAAAACAUG” the binding signal (PUM1 PUF domain R8-MYL) was 2.58 log2 enrichment (interaction score).
“GGCUAGAACUAGUGGAUCCCCCGGCGCCCGGCGGCUCGAGCCCGGGUAAGUGCAAAUAGUCUGCAUGCCGCCGGGCGCCAUGCCUGCAGGUCGACUCUAGAAAACAUG” was tested, and the binding signal (PUM1 PUF domain R6-DWQ) was 2.44 log2 enrichment (interaction score).
“GGCUAGAACUAGUGGAUCCCCCGGCGCCCGGCGGCUCGAGCCCGGGUAAGUGUGAAUAGUCUGCAUGCCGCCGGGCGCCAUGCCUGCAGGUCGACUCUAGAAAACAUG” was tested, and the binding signal (PUM1 PUF domain R5-GYV) was 2.9 log2 enrichment (interaction score).
